Reference: PubChem BioAssay (NCI)
About 79,000 compounds went through this panel and 15% of them were active in at least one assay; those are over-represented in the sample as a whole. Values without a mark were called inactive. Active and inactive are the calls of the source. No stated cut-off is given here; in the data, active means growth inhibition above about 70%; inactive means the rest.

assay: NCI Yeast Anticancer Drug Screen. Data for the bub3 strain (AID 167); conditions: S. cerevisiae bub3 mutant strain, at 50.0 µM, hits give high values
Method in brief: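 Inhibition values come from growth of compound-treated mutant yeast normalised to vehicle-treated controls.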

SMILES	growth inhibition
Cc1cc(O)c(C(C)C)cc1N=O	-15.6%
CCC(=O)OCCSCCOC(=O)CC	-4.4%
C[Si](C)(C)CN=P(c1ccccc1)(c1ccccc1)c1ccccc1	3.7%
CC(=O)Oc1cccc(/C=C/C(=O)O)c1	39.6%
CCCCOC1NC(=O)NC(=O)C1(F)C(=O)OCC (stereo not given)	-9.55%

assay: NCI Yeast Anticancer Drug Screen. Data for the mlh1 rad18 strain (AID 175); conditions: S. cerevisiae mlh1 rad18 strain growth inhibition; at 50.0 µM; hits give high values
Method in brief: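 Cells of a genetically altered yeast strain, deficient in DNA damage repair, were treated with compound. Their growth was then compared with that of vehicle-treated cultures to give inhibition.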

SMILES	growth inhibition
CCOC(=O)c1csc(N)n1	-18.3%
CS/C(=C\c1ccc2ccccc2[n+]1C)N1CCN(CCCO)CC1	38.1%
COc1ccc(Cc2ccc(OC)c3ccccc23)c2ccccc12	-5.25%
Cn1c(N(CCO)CCO)cnc1[N+](=O)[O-]	-4.8%
Cc1cc(S(=O)(=O)NC(=NCC(=O)NN)NN)c(S)cc1Cl	15.4%
C=CCN1C(=O)c2ccccc2C1=O	21.6%
OCC1OC(n2ncc3c(Nc4ccccc4)ncnc32)C(O)C1O (stereo not given)	17.9%
COc1ccc([N+](=O)[O-])c(OC)c1	9.05%
O=C1C(=O)c2ccccc2C(O)=C1CC=C(Cl)Cl	-33.6%
CC(=O)SCC(C)CCl (stereo not given)	-25.4%
Cc1ccnc(N=C(N)Nc2cc(C)ccn2)c1	8.85%
Nc1c(Cl)ncnc1Cl	-39.7%
CCOC(=O)C1OC1(C)c1ccc(Cl)cc1 (stereo not given)	0.6%
CCC(=O)Oc1cc(C(C)(C)C)c(OC(=O)CC)cc1C(C)(C)C	35.4%
COc1cc(Cc2cc(OC)c(OC)c(OC)c2)ccc1O	9.5%
O=C(O)C(Nc1ccccc1)c1ccccc1 (stereo not given)	-6.95%
COc1cc2nccnc2c(N)c1OC	19.9%
CC(C)CC(O)CC(C)C	19.8%
N#CCCCCCCC(N)=O	-16.2%
CCOP(=O)(OCC)/C(C#N)=C/c1cnc(-c2ccccc2)[nH]1	-34%

SMILES	growth inhibition
CSc1nc(N(C)C)c2[nH]c(C)nc2n1	31.6%
C=C1C(=O)O[C@@H]2[C@H]1CC[C@H](C)[C@@H]1CCC(=O)[C@@]21C	14.2%
Cc1ccc(S(=O)(=O)N2CCC(C(=O)O)(c3ccccc3)CC2)cc1	-9.45%
O=C1c2ccccc2CN1c1ccc(O)cc1	16.9%
O=[N+]([O-])c1ccc(N2CCN=N2)cc1	-6.75%
CCN1C(=O)C(=O)C(CC)(CC)C1=O	-13.6%
FC1(F)ON2CCc3ccccc3C2[C@H]1c1ccccc1 (stereo not given in full)	-50%
N#CC(c1ccccc1)C1CCCCC1 (stereo not given)	20.4%
CCN(CC)CCNC(=O)c1ccc(NCN2C(=O)NC(c3ccccc3)(c3ccccc3)C2=O)cc1	50.8%
O=c1c2c(no[n+]2[O-])c2ccccc2n1-c1ccccc1	96% (active)
CC(=O)OCC1OC(n2cccnc2=O)C(OC(C)=O)C1OC(C)=O (stereo not given)	0.9%
OC(CC1CCCC(CC(O)c2ccccc2)N1CCc1ccccc1)c1ccccc1 (stereo not given)	21.2%
Cc1c(-c2ccc(Cl)cc2)n[nH]c1-c1[nH]nc(-c2ccc(Cl)cc2)c1C	-1.9%
N=c1sc2ccccc2n1CC(=O)O	-41.2%
CCOc1ccc(Cc2ccc3c(c2)OCO3)cc1C	2.2%
Cc1cc(O)c(C(C)C)cc1N=O	6.35%
CCC(=O)OCCSCCOC(=O)CC	-15.8%
C[Si](C)(C)CN=P(c1ccccc1)(c1ccccc1)c1ccccc1	-4.8%
CC(=O)Oc1cccc(/C=C/C(=O)O)c1	18.9%
CCCCOC1NC(=O)NC(=O)C1(F)C(=O)OCC (stereo not given)	-0.85%
